Assay results: PubChem BioAssay (NCATS)
Results filed as inconclusive are left out. Activity calls are given as the source filed them. Calls come from the whole dose curve; as a rule, active = well fitted inhibition curve with a large enough effect; inconclusive = small, poorly fitted or top-dose-only effect; inactive = flat fitted curve, though single readings scatter.

These compounds were tested against Calcium and integrin-binding protein 1 (Homo sapiens) (UniProt Q99828) (assay: Primary qHTS for Identification of Calcium Integrin Binding Protein 1 (CIB1) Competitor (AID 1508620;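 note: GST tagged CIB1 binding a fluorescein labelled alphaIIb integrin peptide tracer; top concentration of the series differs between compounds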)). Details: CIB1-GST / FITC-alphaIIb peptide fluorescence polarization; series mostly up to 114 µM.
Calcium and integrin-binding protein 1 (Homo sapiens), sequence (Q99828 whole entry, looked up): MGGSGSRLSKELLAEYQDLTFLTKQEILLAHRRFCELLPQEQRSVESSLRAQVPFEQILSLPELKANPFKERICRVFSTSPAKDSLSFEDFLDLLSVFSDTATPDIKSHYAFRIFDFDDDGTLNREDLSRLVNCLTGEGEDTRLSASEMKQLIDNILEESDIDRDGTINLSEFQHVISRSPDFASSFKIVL
Outline: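 CIB1-GST (1 uM final) and compound incubated 15 min at room temperature before adding FITC-alphaIIb peptide tracer (100 nM final). Competition for binding read by fluorescence polarization (ex 480, em 540) after another 15 min at room temperature.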
`O=C(Nc1ncc(Cc2ccc(C(F)(F)F)cc2)s1)c1cnc(-c2ccccc2)o1` was tested, and the outcome was “inactive”.
`Cc1cccc(C)c1OP(=O)(OCc1c(-c2ccccc2)no[n+]1[O-])Oc1c(C)cccc1C` was tested, and the outcome was “inactive”.
For `O=C(O)c1ccc(O)c2ncc(N3CCCNCC3)cc12`, the outcome was “inactive”.
With `Cn1cc(Cl)c(C2N=C(Nc3nc4ccccc4o3)NC3=C2C(=O)CCC3)n1` (stereo not given) the outcome was “inactive”.
`CCOc1ccc(CCNC(=O)c2cc3ccncc3n2Cc2cccc(C)c2)cc1OCC` was tested, and the outcome was “inactive”.
For `CCCc1ccc(NC(=O)c2ccc3c(c2)NC(=O)CS3)cc1`, the outcome was “inactive”.
In the case of `CCOc1ccc(CCNC(=O)c2cc3cnccc3n2Cc2cccc(C)c2)cc1OCC`, the outcome is reported as “inactive”.
For `CCOc1ccc(CCNC(=O)c2cc3sccc3n2CCN(C)C)cc1OCC`, the outcome was “inactive”.
With `COc1cccc(CNc2ccc(S(=O)(=O)Nc3ccc4ccccc4c3)cc2)c1O` the outcome was “inactive”.
In the case of `S=P(c1ccccc1)(c1ccccc1)c1c(-c2ccccc2)[nH]c2ccccc12`, the outcome is reported as “inactive”.
For `COc1cccc(CNc2ccc(S(=O)(=O)Nc3nccs3)cc2)c1OC`, the outcome was “inactive”.
In the case of `S=P(c1ccccc1)(c1ccccc1)c1c[n+](Cc2ccccc2)c2ccccn12`, the outcome is reported as “inactive”.
In the case of `CCc1nn2c(=O)c(C)c(N3CCNCC3)nc2s1`, the outcome is reported as “inactive”.
In the case of `CCOc1ccc(CCNC(=O)c2cc3ccncc3n2Cc2cccc(C)n2)cc1OCC`, the outcome is reported as “inactive”.
`CCOc1ccc(CCNC(=O)c2cc3cccnc3n2Cc2cccc(C)c2)cc1OCC` was tested, and the outcome was “inactive”.
With `CCOc1ccc(CCNC(=O)c2ccccc2)cc1OCC` the outcome was “inactive”.
With `CCOc1ccc(CCNC(=O)c2cc3ncccc3n2Cc2cccc(C)n2)cc1OCC` the outcome was “inactive”.
In the case of `Cc1nn2c(=O)cc(N3CCNCC3)nc2s1`, the outcome is reported as “inactive”.
With `N#Cc1ccc(NC(=O)Nc2nnc(-c3ccncc3)s2)cc1C(F)(F)F` the outcome was “inactive”.
For `COc1cccc(CNc2ccc(S(=O)(=O)Nc3nc(C)c(C)s3)cc2)c1O`, the outcome was “inactive”.
In the case of `S=P(c1ccccc1)(c1ccccc1)c1c[nH]c2ccccc12`, the outcome is reported as “inactive”.
For `Cc1nc2ccccn2c1P(=S)(c1ccccc1)c1ccccc1`, the outcome was “inactive”.
`O=S(=O)(Nc1ccccc1)c1ccc(NCc2ccc(Br)cc2O)cc1` was tested, and the outcome was “inactive”.
For `CCOc1ccc(CCNC(=O)c2ccc(C(=O)c3ccccc3)cc2)cc1OCC`, the outcome was “inactive”.
With `CCc1nn2c(=O)cc(N3CCN(C)CC3)nc2s1` the outcome was “inactive”.
`Cc1cc(C)c(OP(=O)(OCc2c(-c3ccccc3)no[n+]2[O-])Oc2c(C)cc(C)cc2C)c(C)c1` was tested, and the outcome was “inactive”.
In the case of `CCOc1ccc(CCNC(=O)c2cc3ccccc3n2CCN2CCOCC2)cc1OCC`, the outcome is reported as “inactive”.
In the case of `CC(=O)Nc1ncc(S(=O)(=O)N2CCOCC2)s1`, the outcome is reported as “inactive”.
`O=S(=O)(Nc1cccc2ccncc12)c1ccc(NCc2cccc(Cl)c2O)cc1` was tested, and the outcome was “inactive”.
With `CCOc1ccc(CCNC(=O)c2cc3cccnc3n2Cc2cccc(C)n2)cc1OCC` the outcome was “inactive”.
`Cc1cc(-c2nnc3n2CCCCC3)c(C)n1-c1cccnc1` was tested, and the outcome was “inactive”.
With `S=P(c1ccccc1)(c1ccccc1)c1cnc2ccccn12` the outcome was “inactive”.
With `Cc1ccc2nc(NC3=NC(c4[nH]ncc4Cl)C4=C(CCCC4=O)N3)oc2c1` (stereo not given) the outcome was “inactive”.
For `CCOc1ccc(CCNC(=O)c2ccc(Oc3ccccc3)cc2)cc1OCC`, the outcome was “inactive”.
With `COc1cccc(CNc2ccc(C(=O)Nc3nccs3)cc2)c1O` the outcome was “inactive”.
For `CC1=C(C(=O)Nc2nccs2)C(c2ccccc2Br)N=C(Nc2nc3ccccc3o2)N1` (stereo not given), the outcome was “inactive”.
For `Cn1cc(Br)c(C2N=C(Nc3nc4ccccc4o3)NC3=C2C(=O)CCC3)n1` (stereo not given), the outcome was “inactive”.
In the case of `Cc1c(P(=S)(c2ccccc2)c2ccccc2)[n+]2ccccc2n1C`, the outcome is reported as “inactive”.
With `O=C1CCCC2=C1C(c1[nH]ncc1Cl)N=C(Nc1nc3ccc(F)cc3o1)N2` (stereo not given) the outcome was “inactive”.
With `Cn1cc(P(=S)(c2ccccc2)c2ccccc2)c2ccccc21` the outcome was “inactive”.
